Among all 65,000 compounds or so, about 100 (0.15%) were called active. The full list was thinned out, with actives kept by preference. A number with no mark means an inactive call.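 How the source made its calls: active means inhibition above about 50% (limit read from the data); inconclusive means inhibition over screen mean plus 3 SD, below that limit; inactive means the rest.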
Biological target: Dual specificity protein phosphatase 1 (Homo sapiens) (UniProt P28562)
Experiment: blockers of human DUSP1 activity – biochemical, in vitro, primary screen (AID 374);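 further: 0% = DMSO max control wells and 100% = wells with enzyme stopped by NaOH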
Conditions: recombinant MKP-1, OMFP hydrolysis fluorescence; hits give high values;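 compounds tested at a single concentration somewhere between 10 and 100 µM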

Dual specificity protein phosphatase 1 (Homo sapiens), sequence (P28562 whole entry, looked up): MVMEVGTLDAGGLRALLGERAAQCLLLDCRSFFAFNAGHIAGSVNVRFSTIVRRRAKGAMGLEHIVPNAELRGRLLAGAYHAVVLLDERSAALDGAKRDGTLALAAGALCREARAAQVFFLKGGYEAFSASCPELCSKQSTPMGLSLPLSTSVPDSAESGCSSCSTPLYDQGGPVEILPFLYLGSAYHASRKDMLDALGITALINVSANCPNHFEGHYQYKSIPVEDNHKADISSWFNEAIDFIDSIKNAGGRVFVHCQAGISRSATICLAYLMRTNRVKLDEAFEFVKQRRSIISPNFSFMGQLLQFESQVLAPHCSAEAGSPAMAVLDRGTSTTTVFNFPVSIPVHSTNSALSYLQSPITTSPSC

Structure (SMILES)	inhibition
COC(=O)N(c1ccc(OC)cc1)P1(=S)OCCC(C)O1 (stereo not given)	100% (active)
COC(=O)C(c1ccccc1)N1CCCCCC1 (stereo not given)	-10.8%
CCc1nc2ccccc2c(=O)n1-c1cccc(OC)c1	2.83%
CCOC(=O)c1c(N)n(Cc2ccccc2)c2nc3ccccc3nc12	32.1%
CCN(CC)CCOC(=O)c1cc2cc(COC)ccc2o1	2.26%

— PubChem BioAssay AID374 (University of Pittsburgh Molecular Library Screening Center, 2006)
